Records with an inconclusive call do not appear. The source made the active and inactive calls. Unless noted, calls follow the shape of the dose curve; as a rule, active = well fitted curve in the direction sought with a large enough effect; inconclusive = small, poorly fitted or top-dose-only effect, or another doubt; inactive = no such curve, though single readings can be large; an effect the other way counts as inactive or inconclusive.
Experiments:
[1] = AP1 Signaling Pathway (AID 357; active = well fitted curve in either direction with a large enough effect, not every such curve was filed as active;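 also: ME-180 reporter cells stimulated with EGF at its EC50 level; % is scaled to controls: 0 for no effect and ±100 for the full control effect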)
How it was run: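 Read-out was the 460nm/530nm emission ratio (excitation 405nm) after CCF4 loading for 2.5 hours at room temperature. Cells carried an AP-1-driven beta-lactamase reporter, were stimulated with EC50 EGF plus compound for 5 hours, and AC50 values came from titrations.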

[2] = Stat Signaling Pathway (AID 446; active = well fitted curve in either direction with a large enough effect, not every such curve was filed as active;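 also: ME-180 cervical cancer cells given 40 pM IL-6 alongside compound; SIE-controlled beta-lactamase reporter measured as 460/530 nm FRET emission ratio; % is scaled to controls: 0 for no effect and ±100 for the full control effect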)
How it was run: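 Compound effects on IL-6-induced STAT reporter activity were measured in ME-180 cells. After overnight culture, cells were co-treated with 40 pM IL-6 for 5 hrs before beta-lactamase substrate loading at room temperature.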

[3] = biological target: Glucocorticoid receptor (Homo sapiens) (UniProt P04150); experiment: GR-GFP Redistribution (AID 450;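 active = compounds whose dose series gives a full or clear partial fitted curve of increased nuclear translocation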; also: potency is read from the fitted curve at half-maximal effect); settings: U2OS GR-GFP nuclear translocation, laser cytometry, 2 h
Sequence of Glucocorticoid receptor (Homo sapiens) (P04150 whole entry, looked up, the tested form may be a part): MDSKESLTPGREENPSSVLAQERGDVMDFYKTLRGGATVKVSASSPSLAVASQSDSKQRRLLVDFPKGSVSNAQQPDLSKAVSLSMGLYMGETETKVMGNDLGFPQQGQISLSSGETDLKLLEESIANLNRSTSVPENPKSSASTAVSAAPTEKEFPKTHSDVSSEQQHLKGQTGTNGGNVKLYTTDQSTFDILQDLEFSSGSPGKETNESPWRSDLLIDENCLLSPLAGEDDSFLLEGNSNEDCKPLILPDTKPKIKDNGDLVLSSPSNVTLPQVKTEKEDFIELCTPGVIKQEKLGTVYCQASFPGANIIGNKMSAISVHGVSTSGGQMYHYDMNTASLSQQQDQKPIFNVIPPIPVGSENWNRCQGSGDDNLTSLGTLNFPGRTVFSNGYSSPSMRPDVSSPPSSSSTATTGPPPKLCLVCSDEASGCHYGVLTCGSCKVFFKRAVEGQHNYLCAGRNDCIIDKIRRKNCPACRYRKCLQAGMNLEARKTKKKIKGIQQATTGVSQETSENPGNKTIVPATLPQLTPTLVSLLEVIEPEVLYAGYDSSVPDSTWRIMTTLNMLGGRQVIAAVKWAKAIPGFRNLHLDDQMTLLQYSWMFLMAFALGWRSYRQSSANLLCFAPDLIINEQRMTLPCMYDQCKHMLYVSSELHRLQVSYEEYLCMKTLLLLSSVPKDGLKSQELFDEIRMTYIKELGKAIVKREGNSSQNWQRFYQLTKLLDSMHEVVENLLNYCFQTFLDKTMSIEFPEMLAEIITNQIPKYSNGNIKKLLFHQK

[4] = biological target: Glucocorticoid receptor (Homo sapiens) (UniProt P04150); experiment: GR-EFC Redistribution (AID 451; calls by dose curve; also: potency is read from the fitted curve at half-maximal effect); settings: CHO-K1 GR-EFC translocation, beta-gal luminescence, 2 h
How it was run: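 CHO-K1 cells stably expressing nuclear-localized β-gal enzyme acceptor and GR fused C-terminally to the enzyme donor fragment; ligand-driven nuclear translocation restores β-gal by complementation. Compounds titrated up to 46 uM final, 2 h at 37 °C; luminescence read.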

[5] = biological target: Mitogen-activated protein kinase 10 (Mus musculus) (UniProt Q61831); experiment: JNK3 AlphaScreen Assay (AID 530; active = well fitted curve in either direction with a large enough effect, not every such curve was filed as active;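 also: kinase came from lysate of stimulated human HepG2 cells; signal reports phosphorylation of biotinylated GST-cJun 1-79 at Ser73 with 10 µM ATP; % is scaled to controls: 0 for no effect and ±100 for the full control effect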)
How it was run: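 Phosphorylation of biotinylated GST-cJun(1-79) at Ser73 is measured by AlphaScreen proximity luminescence. Enzyme is JNK3 in HepG2 lysates activated with interleukin-1beta and tumor necrosis factor alpha; ATP is 10 uM final.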

[6] = qHTS Assay for Lipid Storage Modulators (AID 1519; calls by dose curve); settings: Drosophila S3 cells, BODIPY lipid droplet/cell ratio, laser cytometry, cells loaded with oleic acid; for activity change, negative = inhibition: at 25.7 µM (top of the series)
How it was run: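 Cells seeded at 5,000 per well were treated with compounds over a concentration series and loaded with oleic acid (400 uM, as added). Lipid droplet fluorescence (488 nm excitation, 500-530 nm channel) was read by laser-scanning cytometry and normalized to 20 uM Triacsin C.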

[7] = biological target: ATP-dependent 6-phosphofructokinase (Trypanosoma brucei brucei) (UniProt O15648); experiment: qHTS Assay to Find Inhibitors of T. brucei phosphofructokinase: hit validation (AID 492961);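 also: luminescence reports ADP formed as PFK phosphorylates fructose-6-phosphate with ATP; % is scaled to controls: 0 for no effect and ±100 for the full control effect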
Sequence of ATP-dependent 6-phosphofructokinase (Trypanosoma brucei brucei) (O15648 whole entry, looked up): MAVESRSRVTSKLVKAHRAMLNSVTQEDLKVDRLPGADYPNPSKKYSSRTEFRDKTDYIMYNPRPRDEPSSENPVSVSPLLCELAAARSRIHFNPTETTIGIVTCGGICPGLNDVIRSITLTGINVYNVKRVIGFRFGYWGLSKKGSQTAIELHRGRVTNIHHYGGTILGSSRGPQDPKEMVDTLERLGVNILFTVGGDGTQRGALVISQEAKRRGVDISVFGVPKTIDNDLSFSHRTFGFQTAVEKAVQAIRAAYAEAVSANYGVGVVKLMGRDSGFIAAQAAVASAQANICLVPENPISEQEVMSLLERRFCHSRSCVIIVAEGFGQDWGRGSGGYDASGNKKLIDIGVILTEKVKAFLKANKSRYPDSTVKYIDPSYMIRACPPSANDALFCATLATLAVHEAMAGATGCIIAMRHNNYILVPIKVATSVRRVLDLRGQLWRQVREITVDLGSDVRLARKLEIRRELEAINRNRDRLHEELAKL
How it was run: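 Reaction: 0.1 M triethanolamine pH 8.0, 5 mM MgCl2, F6P 0.5 mM, ATP 0.1 mM, PFK 1.25 nM, 45 min RT. Read-out: ADP-Glo luminescence. Analysis: concentration-response fits, classed by r2 and efficacy.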

[8] = biological target: Ubiquitin carboxyl-terminal hydrolase 1 (Homo sapiens) (UniProt O94782); experiment: Inhibitors of USP1/UAF1: Pilot qHTS (AID 504865);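 also: rhodamine fluorescence freed from ubiquitin-rhodamine substrate followed over time; top concentration of the series differs between compounds; % is scaled to controls: 0 for no effect and ±100 for the full control effect; nearly all actives have a fitted effect of over 35% in size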
Sequence of Ubiquitin carboxyl-terminal hydrolase 1 (Homo sapiens) (O94782 whole entry, looked up): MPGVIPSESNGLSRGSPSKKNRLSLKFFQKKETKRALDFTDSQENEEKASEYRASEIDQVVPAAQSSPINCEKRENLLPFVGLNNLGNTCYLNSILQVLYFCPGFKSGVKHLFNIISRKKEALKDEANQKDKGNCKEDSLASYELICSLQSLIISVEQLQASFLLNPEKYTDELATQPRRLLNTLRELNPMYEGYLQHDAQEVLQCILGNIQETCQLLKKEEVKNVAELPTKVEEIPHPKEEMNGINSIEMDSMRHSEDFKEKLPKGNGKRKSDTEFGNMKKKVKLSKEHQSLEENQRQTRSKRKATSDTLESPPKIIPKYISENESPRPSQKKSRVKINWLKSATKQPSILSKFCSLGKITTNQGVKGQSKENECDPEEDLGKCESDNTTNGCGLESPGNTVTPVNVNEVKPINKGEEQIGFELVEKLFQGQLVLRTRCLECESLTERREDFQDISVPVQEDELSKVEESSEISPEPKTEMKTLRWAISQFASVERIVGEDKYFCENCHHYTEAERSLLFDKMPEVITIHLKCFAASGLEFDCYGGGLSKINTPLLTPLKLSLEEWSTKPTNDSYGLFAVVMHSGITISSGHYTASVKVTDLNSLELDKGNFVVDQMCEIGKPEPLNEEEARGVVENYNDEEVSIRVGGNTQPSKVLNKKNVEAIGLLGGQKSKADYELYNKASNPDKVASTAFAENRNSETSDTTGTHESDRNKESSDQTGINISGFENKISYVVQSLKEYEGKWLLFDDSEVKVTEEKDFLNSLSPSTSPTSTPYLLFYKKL
How it was run: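 1nM USP1/UAF1 + cpd, 15 min RT; start w/ Ub-Rho 150nM final; kinetic FL 480/540 nm, 6 reads q60 s. Buffer 50mM HEPES pH 7.8, 0.5mM EDTA, 1mM TCEP, 0.01% Tween-20, 0.1 mg/ml BSA.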

[9] = S16 Schwann cell PMP22 intronic element firefly luciferase assay (AID 624032); also: nearly all actives have a fitted effect of over 30% in size; also: potency is read from the fitted curve at half-maximal effect;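 as to activity change, negative = inhibition: plate controls were DMSO for no effect and PTC124 positive control mean for full effect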
How it was run: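 Rat S16 Schwann cells stably carrying a PMP22 intronic element-driven Fluc reporter were seeded overnight, then exposed to compounds for 24 h at 37 °C. Luminescence was normalized to PTC124 (positive control) and DMSO (0% activity).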

[10] = qHTS profiling for inhibitors of Plasmodium falciparum proliferation (AID 504749);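 also: 0% = DMSO vehicle and full inhibition = artemisinin control; nearly all actives have a fitted effect of over 60% in size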; settings: P. falciparum in erythrocytes, SYBR Green DNA, 72 h, at 12.8 µM (top of the series)
How it was run: (§1)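 Quantitative HTS: compounds pinned into medium, infected erythrocytes added (0.3% parasitemia, 2.5% hematocrit), 72 h culture at 37 C under 5% CO2. Saponin/Triton lysis with SYBR Green I, overnight RT, then fluorescence read.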

C2A = experiment: as above; settings: P. falciparum in erythrocytes, SYBR Green DNA, 72 h; series mostly up to 12.8 µM
How it was run: as §1

CP238 = experiment: as above; settings: P. falciparum in erythrocytes, SYBR Green DNA, 72 h; series mostly up to 12.8 µM
How it was run: as §1

CP250 = experiment: as above; settings: P. falciparum in erythrocytes, SYBR Green DNA, 72 h; series mostly up to 12.8 µM
How it was run: as §1

FAB9 = experiment: as above; settings: P. falciparum in erythrocytes, SYBR Green DNA, 72 h; series mostly up to 12.8 µM
How it was run: as §1

JCK = experiment: as above; settings: P. falciparum in erythrocytes, SYBR Green DNA, 72 h; series mostly up to 12.8 µM
How it was run: as §1

PC49 = experiment: as above; settings: P. falciparum in erythrocytes, SYBR Green DNA, 72 h; series mostly up to 12.8 µM
How it was run: as §1

SC27B = experiment: as above; settings: P. falciparum in erythrocytes, SYBR Green DNA, 72 h; series mostly up to 12.8 µM
How it was run: as §1

[11] = biological target: 3',5'-cyclic-AMP phosphodiesterase 4B (Homo sapiens) (UniProt Q07343); experiment: qHTS Assay for Inhibitors of PDE-IV (AID 607; active = well fitted activation curve with a large enough effect in the main read-out, with a control signal flat, not every such curve was filed as active; also: % of control where 0% means no effect)
Sequence of 3',5'-cyclic-AMP phosphodiesterase 4B (Homo sapiens) (Q07343 whole entry, looked up): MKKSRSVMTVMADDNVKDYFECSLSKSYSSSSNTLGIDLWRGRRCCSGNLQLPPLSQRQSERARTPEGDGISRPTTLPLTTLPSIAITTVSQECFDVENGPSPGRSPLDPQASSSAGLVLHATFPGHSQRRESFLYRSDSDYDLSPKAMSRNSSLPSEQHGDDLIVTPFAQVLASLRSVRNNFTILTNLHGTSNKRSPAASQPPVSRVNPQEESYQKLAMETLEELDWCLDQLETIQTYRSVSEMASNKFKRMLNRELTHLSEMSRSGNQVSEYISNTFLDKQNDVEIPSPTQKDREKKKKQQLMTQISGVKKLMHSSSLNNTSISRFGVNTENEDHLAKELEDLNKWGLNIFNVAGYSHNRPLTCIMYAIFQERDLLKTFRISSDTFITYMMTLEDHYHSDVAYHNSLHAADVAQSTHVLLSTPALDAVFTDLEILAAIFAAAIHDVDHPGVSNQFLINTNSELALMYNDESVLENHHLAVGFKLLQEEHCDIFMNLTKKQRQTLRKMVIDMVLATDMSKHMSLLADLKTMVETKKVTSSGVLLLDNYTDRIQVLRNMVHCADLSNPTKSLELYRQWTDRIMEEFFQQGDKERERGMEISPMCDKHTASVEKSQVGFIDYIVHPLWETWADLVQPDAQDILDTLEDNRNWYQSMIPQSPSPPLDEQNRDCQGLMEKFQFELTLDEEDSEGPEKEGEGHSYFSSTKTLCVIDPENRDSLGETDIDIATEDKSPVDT
How it was run: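 ACTOne HEK293 cells carry a modified cAMP-gated CNG channel and express endogenous PDE4; plated 1000 cells/well, compounds up to 22.9 uM final. Membrane-potential dye fluorescence (ex 535/em 590) was read; parental cells received 10 uM forskolin + 100 uM RO 20-1724.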

CP201 = experiment: qHTS profiling for inhibitors of Plasmodium falciparum proliferation (AID 504749);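 also: 0% = DMSO vehicle and full inhibition = artemisinin control; nearly all actives have a fitted effect of over 60% in size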; settings: P. falciparum in erythrocytes, SYBR Green DNA, 72 h; series mostly up to 12.8 µM
How it was run: as §1

[12] = measured here: cell count channel max response
[13] = measured here: lipid channel max response

CS(=O)(=O)c1ccc([C@H](O)[C@H](CO)NC(=O)C(Cl)Cl)cc1
inactive: outcome [1] | outcome [2] | Potency [3] > 20.6 µM | Potency [4] > 20.6 µM | Potency [5] | activity change, negative = inhibition [6] -0.717% | outcome [7] | Potency [8] | Potency [9] | activity, negative = inhibition ([10]; parasite line A) -20.3% | activity, negative = inhibition ([10]; parasite line B) -19.1% | Potency (C2A) | Potency (CP238) | Potency (CP250) | Potency (FAB9) | Potency (JCK) | Potency (PC49) | Potency (SC27B)
3.5%: max response [6, 12]
5.27%: max response [6, 13]

C[C@H](Oc1ccccc1)C(=O)N[C@@H]1C(=O)N2[C@@H]1SC(C)(C)[C@@H]2C(=O)O
-3.26%: max response [6, 13]
-5.3%: max response [6, 12]
inactive: outcome [1] | outcome [2] | Potency [3] > 20.6 µM | Potency [4] > 20.6 µM | Potency [5] | outcome [11] | activity change, negative = inhibition [6] -0.821% | outcome [7] | Potency [8] | Potency [9] | activity, negative = inhibition ([10]; parasite line A) 9.22% | activity, negative = inhibition ([10]; parasite line B) 2.55% | Potency (C2A) | Potency (CP201) | Potency (CP238) | Potency (CP250) | Potency (FAB9) | Potency (JCK) | Potency (PC49) | Potency (SC27B)

C#C[C@]1(O)CC[C@@H]2[C@H]3CCC4=CCCC[C@@H]4[C@@H]3CC[C@@]21C
-10.1%: max response [6, 13]
inactive: outcome [1] | outcome [2] | Potency [3] > 20.6 µM | Potency [4] > 20.6 µM | Potency [5] | outcome [11] | activity change, negative = inhibition [6] -4.16% | outcome [7] | activity, negative = inhibition ([10]; parasite line A) 11.7% | activity, negative = inhibition ([10]; parasite line B) 0.61% | Potency (C2A) | Potency (CP201) | Potency (CP238) | Potency (CP250) | Potency (FAB9) | Potency (JCK) | Potency (PC49) | Potency (SC27B)
active: Potency [9] 5.49 µM
-7.9%: max response [6, 12]
